# PubChem BioAssay (NCI)
# The panel holds about 79,000 compounds, 15% with a hit somewhere; the sample as a whole holds those more often. Values without a mark were called inactive. The source made the active and inactive calls. Cut-off read from the data, not from the text of the source: active = growth inhibition above about 70%; inactive = the rest.
# Columns and labels:
# [1] = NCI Yeast Anticancer Drug Screen. Data for the rad50 strain (AID 155);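 note: 0% = growth of vehicle-only cultures of the same strain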; details: S. cerevisiae rad50 strain growth inhibition; at 50.0 µM; hits give high values
# Summary of the method: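 Inhibition values express reduced yeast growth in compound-treated cultures relative to vehicle-treated controls.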
# [2] = NCI Yeast Anticancer Drug Screen. Data for the mec2-1 strain (AID 157); details: S. cerevisiae mec2-1 strain, at 50.0 µM, hits give high values
# Summary of the method: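 Test agents were screened against the mec2-1 yeast strain, with defined DNA repair or cell cycle alteration. Growth was scored as inhibition against vehicle-only controls.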
# [3] = NCI Yeast Anticancer Drug Screen. Data for the sgs1 mgt1 strain (AID 161);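 note: 0% = growth of cultures given vehicle only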; details: S. cerevisiae sgs1 mgt1 strain, at 50.0 µM, hits give high values
# Summary of the method: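 Read-out: growth inhibition vs vehicle controls. Cells: mutant yeast strain deficient in DNA damage repair.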
# [4] = NCI Yeast Anticancer Drug Screen. Data for the cln2 rad14 strain (AID 165);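 note: 0% = growth equal to vehicle treated cultures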; details: S. cerevisiae cln2 rad14 strain, at 50.0 µM, hits give high values
# Summary of the method: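 Growth of compound-exposed yeast (cln2 rad14 genotype) measured and expressed as inhibition relative to vehicle.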
# [5] = NCI Yeast Anticancer Drug Screen. Data for the bub3 strain (AID 167); details: S. cerevisiae bub3 mutant strain, at 50.0 µM, hits give high values
# Summary of the method: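 Steps: expose the mutant yeast strain to compound; grow alongside vehicle-treated cultures; measure growth; express inhibition against the vehicle cultures.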
# [6] = NCI Yeast Anticancer Drug Screen. Data for the mlh1 rad18 strain (AID 175); details: S. cerevisiae mlh1 rad18 strain growth inhibition; at 50.0 µM; hits give high values
# Summary of the method: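 In this whole-cell yeast screen, a strain with altered DNA damage repair is challenged with compound, and its growth is measured against matched vehicle-treated controls.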
Compound,growth inhibition [1],growth inhibition [2],growth inhibition [3],growth inhibition [4],growth inhibition [5],growth inhibition [6]
NC1=NC(=O)N(C2CC(O)C(COP(=O)(O)O)O2)C(I)C1 (stereo unspecified),31.9%,0%,12.9%,-28.6%,-0.6%,13.2%
COC(=O)c1nnn(-c2cccc(Cl)c2)c1N,3.7%,-6.1%,-0.25%,15.7%,-26.9%,20.4%
CS(=O)(=O)N(CCC#N)c1ccc(C=O)cc1,20.4%,-24.7%,-7.4%,-8.1%,-12.2%,7%
CCOC(=O)NN(C(=O)OCC)c1c(C)cc(C)c(N(NC(=O)OCC)C(=O)OCC)c1C,1.7%,7.25%,12.4%,23.9%,16.4%,22.6%
Clc1ccc(-c2nnc(-c3ccc4ccccc4c3)o2)cc1Cl,3.25%,-28.9%,7.15%,11.8%,-14.9%,-6.2%
Cn1cnc2c(=O)[nH]cnc21,12.9%,-12.7%,-2.4%,-4.8%,14.7%,-8.5%
Nc1ccc([N+](=O)[O-])c(Cl)c1,5.35%,-8.3%,-11%,-18.1%,-13.1%,13.3%
Clc1ccc2c(c1)nc(-c1ccccn1)n2CCc1ccncc1,3.75%,0.05%,2.4%,-16.4%,-13.4%,13.8%
CC(=O)OC(COC(c1ccccc1)(c1ccccc1)c1ccccc1)C(OC(C)=O)C(COC(c1ccccc1)(c1ccccc1)c1ccccc1)OC(C)=O (stereo unspecified),-25.9%,-8.4%,-22.5%,-18.8%,-6.6%,-15.1%
O=C1C2Cc3ccccc3CN2C(=O)N1CCN1CCOCC1 (stereo unspecified),7.25%,-21.8%,-4.15%,12.8%,3.25%,22.6%
CC(O)C([NH-])C(=O)O.CC([NH-])C(=O)O.[Cu+2] (stereo unspecified),26.6%,15.7%,6.95%,12.7%,13.3%,15.4%
CC(=O)N/N=C/c1ccc(C)cc1,6.6%,-1.3%,-11.1%,-0.9%,-11.8%,1.75%
Cc1ncc([N+](=O)[O-])n1CCSC(N)=O,-6.75%,-13.6%,-11.2%,11.4%,16.8%,33.5%
CCCCC(=CC(C)(C)C)CCCC,22.9%,-2.4%,-7.7%,7.95%,20.6%,14.5%
Cc1ccc(CC(=O)C(=O)O)c([N+](=O)[O-])c1,-9.7%,38.1%,4.5%,-23.6%,-17.9%,8.2%
COc1cc(C=O)cc(NC(C)=O)c1OC(C)=O,6.55%,0.3%,4.85%,-4.85%,24.9%,9.95%
CC(C)=CCNc1ccccc1,-11.3%,-24.1%,1.7%,17.4%,1.05%,-7.3%
c1scc2c1COCCOCCOCCOCc1cscc1COCCOCCOCCOC2,-20.2%,-26.1%,-38.4%,26.6%,-30.4%,-46.5%

Compound,growth inhibition [1],growth inhibition [2],growth inhibition [3],growth inhibition [4],growth inhibition [5],growth inhibition [6]
O=C(/C=C/c1ccccc1)/C=N/N1C(=S)N(c2ccccc2)C(=Nc2ccccc2)C1=Nc1ccccc1,-7.4%,-15.8%,-12.9%,-20.2%,-20.1%,-21.6%
O=C(O)c1cc(C2CC2)nc2ccccc12,-1%,1.6%,0.55%,-0.95%,-14.6%,24.6%
CC1=C(C#N)C(C)(C)c2ccccc21,19.9%,-10.9%,1.9%,-25.9%,10%,-13.2%
CN1CCC2(C1)C1CC3CC(C1)CC2C3 (stereo unspecified),1.2%,-13.9%,-8.5%,-7.3%,3.4%,-9.35%
COc1ccc2oc3c(C)cc4c(OC)nnc(OC)c4c3c2c1,-43.8%,-52.9%,-13.4%,-18.1%,-5.35%,-12.8%
CCC(CC)CC1CCCCC1=O (stereo unspecified),1.3%,-5.25%,-6.25%,3.75%,-20.6%,-7.65%
Cc1nc2ccccc2n1C(=O)c1c(F)c(F)c(F)c(F)c1F,-35.9%,-17.6%,-28.6%,-18.7%,-9.8%,-18.9%
O=c1cc(-c2ccccc2)oc2c(-c3cc(Cl)cc4c(=O)cc(-c5ccccc5)oc34)cc(Cl)cc12,-6.65%,23.4%,13.7%,-3.1%,-2.2%,79.3% (active)
CC(=O)Nc1ccc(N=NN(C)c2ccccc2)cc1,29.4%,36%,47.1%,5.45%,19.8%,44.4%
O=C1CC2C3CC(Br)C4C3CC2C14 (stereo unspecified),4.95%,-0.25%,1.75%,6.5%,7.2%,4.75%
OCc1ccc2ccccc2n1,24%,-1.2%,21.6%,-1.55%,12.7%,31.1%
S=C=NCCCCCCCCCCCCN=C=S,94.4% (active),89.5% (active),94.2% (active),58.5%,89.7% (active),94.7% (active)
CCN(CC)CCN1Cc2ccccc2C1,-4.8%,3.85%,-1.7%,-14.1%,7.4%,2.45%
O=C(Nc1nccs1)Nc1cc(F)ccc1F,5.7%,42.5%,21.5%,-13.2%,36.6%,8.35%
Cc1c(C(C)c2[nH]c3ccccc3c2C)[nH]c2ccccc12,8.1%,0.45%,-11.6%,4.45%,17.4%,-13.6%
O=C(N(CCc1ccc(O)cc1)Cc1ccc2c(c1)OCO2)C(F)(F)F,98% (active),96.8% (active),92.4% (active),92.4% (active),97.2% (active),98.6% (active)
CCCC(=O)C(=O)CCC,-5.25%,-17.4%,2.3%,-26.1%,-0.15%,-3.45%
CCCC=Nc1ccccc1,8.3%,3.65%,14.5%,-19.9%,10.8%,13.1%
